The record followed here is PubChem BioAssay (NCI).

A short description of assay [1]: NCI Yeast Anticancer Drug Screen. Data for the rad50 strain (AID 155).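 Note: 0% = growth of vehicle-only cultures of the same strain.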 As to conditions: S. cerevisiae rad50 strain growth inhibition; at 50.0 µM; stronger effect = higher value. Put shortly:
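Compounds were tested on a yeast strain with an engineered DNA damage repair alteration; the reported value is growth inhibition normalised to vehicle treatment.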

The nature of assay [2]: NCI Yeast Anticancer Drug Screen. Data for the mec2-1 strain (AID 157). As to conditions: S. cerevisiae mec2-1 strain, at 50.0 µM, stronger effect = higher value. Put shortly:
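mec2-1 yeast strain, carrying an alteration in DNA damage repair or cell cycle control, was exposed to compounds; growth inhibition was measured relative to vehicle-treated controls.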

The nature of assay [3]: NCI Yeast Anticancer Drug Screen. Data for the sgs1 mgt1 strain (AID 161).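 Note: 0% = growth of cultures given vehicle only.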 As to conditions: S. cerevisiae sgs1 mgt1 strain, at 50.0 µM, stronger effect = higher value. Summed up: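 This yeast growth screen uses a strain with defined DNA-repair lesions; compound-treated growth is compared with vehicle-treated growth.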
Assay [4] can be described thus: NCI Yeast Anticancer Drug Screen. Data for the cln2 rad14 strain (AID 165).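 Note: 0% = growth equal to vehicle treated cultures.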 As to conditions: S. cerevisiae cln2 rad14 strain, at 50.0 µM, stronger effect = higher value. Put shortly: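 Yeast carrying cln2 and rad14 alterations (cell cycle control and DNA damage repair) were exposed to compounds. Growth inhibition was measured against vehicle-treated controls.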
Assay [5] in a line: NCI Yeast Anticancer Drug Screen. Data for the bub3 strain (AID 167). As to conditions: S. cerevisiae bub3 mutant strain, at 50.0 µM, stronger effect = higher value. Summed up:
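Growth of a checkpoint-deficient yeast mutant is measured after compound exposure. Values represent inhibition relative to vehicle.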

Assay [6] in a line: NCI Yeast Anticancer Drug Screen. Data for the mlh1 rad18 strain (AID 175). As to conditions: S. cerevisiae mlh1 rad18 strain growth inhibition; at 50.0 µM; stronger effect = higher value. Summed up:
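Growth inhibition of the yeast strain was measured after compound exposure and expressed relative to vehicle-treated controls. The strain carries defined defects in DNA damage repair.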

Where “and” joins values, the source holds several entries; their conditions need not be identical. Equal values may be shown once. About 79,000 compounds went through this panel and 15% of them were active in at least one assay; those are over-represented in the sample as a whole. Some structures have more than one record in an assay (separate samples or runs), and their calls can disagree. Calls of active or inactive are those of the source. Cut-off read from the data, not from the text of the source: active = growth inhibition above about 70%; inactive = the rest.

Consider `CC(=O)OC1CC2CCC1(C)C2(C)C` (stereo unspecified), for which the growth inhibition was 34.9% (inactive) and 30.8% (inactive) and -12.2% (inactive) in assay [1]; 26.9% (inactive) and 26.1% (inactive) and -20.2% (inactive) in assay [2]; 25.8% (inactive) and -34.8% (inactive) and -3.7% (inactive) in assay [3]; 19.9% (inactive) and 18.3% (inactive) and 5.2% (inactive) in assay [4]; 29.5% (inactive) and -30.4% (inactive) and 3.55% (inactive) in assay [5]; 4.85% (inactive) and -78.1% (inactive) and -14.2% (inactive) in assay [6].
Consider `O=S(=O)(O)c1cc(N=Nc2cc(S(=O)(=O)O)c3cccnc3c2O)ccc1/C=C/c1ccc(N=Nc2cc(S(=O)(=O)O)c3cccnc3c2O)cc1S(=O)(=O)O`, for which the growth inhibition in assay [1] is -16.7% (inactive) and 18.6% (inactive); in assay [2], -17.4% (inactive) and 7.65% (inactive); in assay [3], -26.5% (inactive) and 7.4% (inactive); in assay [4], -24.4% (inactive) and -55.5% (inactive); in assay [5], -18.6% (inactive) and -62.5% (inactive); in assay [6] it was -111% (inactive) and -27.9% (inactive).
Take `CCc1ccc(N)cc1`: the growth inhibition in assay [1] was -16.4% (inactive) and -3.75% (inactive); in assay [2], -16.6% (inactive) and 4.3% (inactive); in assay [3], -23.4% (inactive) and -4.25% (inactive); in assay [4], -5.55% (inactive) and -28.5% (inactive); in assay [5] it was -16.5% (inactive) and -11.1% (inactive); in assay [6], -16.7% (inactive) and 4.35% (inactive).
Take `CC(C)(C)CC(C)(C)c1ccc(O)c(SSc2cc(C(C)(C)CC(C)(C)C)ccc2O)c1`: the growth inhibition in assay [1] is 4.95% (inactive) and 11.8% (inactive); in assay [2], -16.1% (inactive) and 4.4% (inactive); in assay [3] it was 7.7% (inactive) and -8.55% (inactive); in assay [4], 13.2% (inactive) and -17.5% (inactive); in assay [5], 11.5% (inactive) and 0.5% (inactive); in assay [6], 6.65% (inactive) and 24.1% (inactive).
As to `CCCCc1ccc(OC2OC(COC(C)=O)C(OC(C)=O)C(OC(C)=O)C2OC(C)=O)cc1` (stereo unspecified), the growth inhibition in assay [1] was -29.1% (inactive) and -28.1% (inactive); in assay [2], -14.3% (inactive) and 6.7% (inactive); in assay [3], -42.8% (inactive) and -12.9% (inactive); in assay [4], -4.35% (inactive) and 17.6% (inactive); in assay [5], -32.5% (inactive) and -4.9% (inactive); in assay [6], -35.5% (inactive) and -0.5% (inactive).
With `COc1ccc(C(O)c2nccn2C)c(OC)c1` (stereo unspecified), the growth inhibition in assay [1] is -17.6% (inactive) and -23.8% (inactive); in assay [2] it was -3.55% (inactive) and -10.8% (inactive); in assay [3], -0.3% (inactive) and -6.2% (inactive); in assay [4], 14.7% (inactive) and 10.1% (inactive); in assay [5] it was 20.1% (inactive) and 21% (inactive); in assay [6], 5.35% (inactive) and -6.35% (inactive).
As for `CC(C)(N)CCC(=O)O`, the growth inhibition in assay [1] was 10.3% (inactive) and -0.25% (inactive); in assay [2] it was 20.9% (inactive) and 3.7% (inactive); in assay [3] it was 12.6% (inactive) and -1.85% (inactive); in assay [4], -3.05% (inactive) and -7.2% (inactive); in assay [5], -28.7% (inactive) and 11.1% (inactive); in assay [6], 6.8% (inactive) and -3.15% (inactive).
As to `O=[N+]([O-])c1ccc(Cc2ccccc2)cc1`, the growth inhibition in assay [1] was -2.8% (inactive) and -37.1% (inactive); in assay [2], -32.1% (inactive) and -23.9% (inactive); in assay [3] it was 7.7% (inactive) and -11.6% (inactive); in assay [4], 3.2% (inactive) and -9.15% (inactive); in assay [5], 13.8% (inactive) and -11.9% (inactive); in assay [6], -30.9% (inactive) and -14.7% (inactive).
Consider `CN(C)N=Nc1ccc(C(=O)O)cc1`, for which the growth inhibition in assay [1] was 27.6% (inactive) and 12.6% (inactive); in assay [2], 22.1% (inactive) and -1.3% (inactive); in assay [3], 28.6% (inactive) and 20.9% (inactive); in assay [4] it was -0.05% (inactive) and -0.65% (inactive); in assay [5], 16.9% (inactive) and -21.1% (inactive); in assay [6], 26.6% (inactive) and 7.65% (inactive).
Consider `CC(C)=CCCC(C)C1CCC2(C)C3=C(CCC12C)C1(C)CCC(O)C(C)(C)C1CC3` (stereo unspecified), for which the growth inhibition in assay [1] was 32.6% (inactive) and 9.75% (inactive); in assay [2], 16.4% (inactive) and 2.65% (inactive); in assay [3], 27.6% (inactive) and 20.9% (inactive); in assay [4] it was 25.9% (inactive) and -0.25% (inactive); in assay [5], 7.8% (inactive) and 15.2% (inactive); in assay [6] it was 23.9% (inactive) and 29.6% (inactive).
With `COc1ccc2c(=O)oc3c(OC)cc(CCN(C)C)c4c(=O)oc1c2c34`, the growth inhibition is 62.9% (inactive) and -8.15% (inactive) in assay [1]; -0.55% (inactive) and -23.4% (inactive) in assay [2]; 0.35% (inactive) and -57.6% (inactive) in assay [3]; 4.3% (inactive) and -24.4% (inactive) in assay [4]; 20.2% (inactive) and -43.8% (inactive) in assay [5]; 25.4% (inactive) and -30.3% (inactive) in assay [6].
Consider `O=C1O/C(=C(/C(=O)O)c2ccc(O)cc2)C(O)=C1c1cc2c3c(c(O)cc(C4=C(O)/C(=C(\C(=O)O)c5ccc(O)cc5)OC4=O)c3c1)OC2=O`, for which the growth inhibition is -12.8% (inactive) and -7% (inactive) in assay [1]; -7.25% (inactive) and -10.4% (inactive) in assay [2]; -8.55% (inactive) and 5.6% (inactive) in assay [3]; -0.65% (inactive) and -9.85% (inactive) in assay [4]; -5% (inactive) and -1.65% (inactive) in assay [5]; 3.4% (inactive) and 4.6% (inactive) in assay [6].
On to `Clc1ccc(/C=N/N=C/c2ccc(Cl)cc2)cc1`, for which the growth inhibition in assay [1] was -52.5% (inactive) and -17.1% (inactive); in assay [2] it was -28.9% (inactive) and -16% (inactive); in assay [3], -42.2% (inactive) and -19.6% (inactive); in assay [4], -23% (inactive) and -20.1% (inactive); in assay [5], -33.3% (inactive) and 6.3% (inactive); in assay [6], -33.5% (inactive) and -18.1% (inactive).
Take `O=C(NS(=O)(=O)c1ccccc1)OCc1ccccc1`: the growth inhibition in assay [1] was 4.65% (inactive) and -18.1% (inactive); in assay [2], -11.8% (inactive) and -4.35% (inactive); in assay [3], -14.8% (inactive) and -15.3% (inactive); in assay [4], -22.2% (inactive) and -31.8% (inactive); in assay [5], 16.7% (inactive) and 24.8% (inactive); in assay [6], -6.1% (inactive) and 6.1% (inactive).
Turning to `CC(C)C1CCC(NC(=O)Nc2ccccc2)CC1` (stereo unspecified), the growth inhibition is 79.5% (active) and 20.6% (inactive) in assay [1]; 48.5% (inactive) and 20.3% (inactive) in assay [2]; 70.5% (active) and 43.2% (inactive) in assay [3]; 46.2% (inactive) and -3.5% (inactive) in assay [4]; 66.7% (inactive) and 23.6% (inactive) in assay [5]; 81.1% (active) and 44.8% (inactive) in assay [6].
On to `CCc1ccc(NCc2cc(OC)c(OC)c(OC)c2)cc1`, for which the growth inhibition in assay [1] is 22.8% (inactive) and 3.85% (inactive); in assay [2], -3.9% (inactive) and -6.2% (inactive); in assay [3] it was 25.9% (inactive) and 33% (inactive); in assay [4] it was -4.45% (inactive) and -2.55% (inactive); in assay [5], 40% (inactive) and 38.9% (inactive); in assay [6], -55.3% (inactive) and -23.8% (inactive).
With `COc1ccc(NS(=O)(=O)c2ccccc2)cc1`, the growth inhibition in assay [1] is -3.55% (inactive) and -19.6% (inactive); in assay [2], -2.7% (inactive) and -17.2% (inactive); in assay [3], -3.2% (inactive) and -6.95% (inactive); in assay [4] it was -20.7% (inactive) and -48.8% (inactive); in assay [5], 1.55% (inactive) and 8.9% (inactive); in assay [6], -6.3% (inactive) and -9.8% (inactive).
Take `NC(=O)Nc1ccc(Cl)cc1`: the growth inhibition in assay [1] was -17.2% (inactive) and 22.5% (inactive); in assay [2], -11.8% (inactive) and -9.35% (inactive); in assay [3], -24.8% (inactive) and -5% (inactive); in assay [4], -17.9% (inactive) and -12.5% (inactive); in assay [5] it was -4.2% (inactive) and -17.1% (inactive); in assay [6], -10.9% (inactive) and 15.4% (inactive).
As to `O=C(O)CCC(C(=O)O)N1C(=O)c2ccccc2C1=O` (stereo unspecified), the growth inhibition was 9.3% (inactive) and -0.9% (inactive) in assay [1]; -0.3% (inactive) and -41.5% (inactive) in assay [2]; 0.3% (inactive) and -24.4% (inactive) in assay [3]; -30.1% (inactive) and -10.7% (inactive) in assay [4]; 3.75% (inactive) and -48.2% (inactive) in assay [5]; 8.6% (inactive) and -0.75% (inactive) in assay [6].
As to `CC(Cc1ccccc1)NC(=O)c1ccccc1` (stereo unspecified), the growth inhibition is 18.2% (inactive) and 5.45% (inactive) in assay [1]; 3.3% (inactive) and -1.1% (inactive) in assay [2]; -19.9% (inactive) and -2.25% (inactive) in assay [3]; -93.5% (inactive) and -7.65% (inactive) in assay [4]; -14.9% (inactive) and 2.45% (inactive) in assay [5]; 7.4% (inactive) and -5.3% (inactive) in assay [6].
On to `NC(N)=NCCCC1NC(=O)C(Cc2ccc(O)cc2)NC1=O` (stereo unspecified), for which the growth inhibition was 15.3% (inactive) and -3.3% (inactive) in assay [1]; 21.8% (inactive) and -3.25% (inactive) in assay [2]; 48.9% (inactive) and -4.85% (inactive) in assay [3]; -5.05% (inactive) and -8.55% (inactive) in assay [4]; 38.2% (inactive) and 3.55% (inactive) in assay [5]; 33.2% (inactive) and -1.6% (inactive) in assay [6].
